Each structure is given as a SMILES string. This is part of a sample that, as a whole, favours compounds with a hit. Of some 83,000 tested, about 20% had one in any assay.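 In brief: 96-well plates, 48 h treatment, single concentration, percent growth endpoint.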 Unmarked numbers belong to inactive results. Activity calls are given as the source filed them. The calls were made as follows: active = growth percent below 10; inactive = the rest.

The source of these data is PubChem BioAssay (NCI).

Holding throughout (experiment): NCI-60 one-dose screen, 48 h (100 = growth as untreated, 0 = no growth, -100 = all killed)
Holding throughout (details): 10 µM unless noted

Test [1] has as its system DU-145 prostate.
Test [2] concerns K-562 leukemia.
The subject of test [3] is MALME-3M melanoma.
Test [4] has as its system MDA-MB-231 breast.
Test [5] concerns RXF 393 renal.
For test [6], the system named is SF-268 CNS.
For test [7], the system named is SF-295 CNS.
Test [8] has as its system SF-539 CNS.
Test [9] relates to UACC-257 melanoma.
The subject of test [10] is M14 melanoma.

Regarding `COc1cccc2c1c(C(=O)c1ccco1)cn2Cc1ccc(F)cc1`, the growth in test [1] was 100%; in test [2], 253%; in test [3], 131%; in test [4], 89.9%; in [5] it was 131%; in test [6] it was 114%. Also, the growth in test [7] is 122%; in test [8], 113%; in test [9] it was 104%; in test [10], 131%.

For `Cc1cc(C)c(CBr)c(C)c1`, the growth in test [1] was 107%; in test [2] it was 107%; in test [3], 99.3%; in test [4] it was 106%; in test [5], 100%; in test [6], 105%. For the same molecule, the growth is 101% in [7], 93.5% in test [8], 96.8% in test [9] and 109% in test [10].

Turning to `O=C(CN1CCN(C(=O)c2ccco2)CC1)Nc1ccc(Cl)cc1C(=O)c1ccccc1Cl`, the growth was 111% in test [1]; 80.6% in test [2]; 104% in test [3]; 49.2% in test [4]; -11.8% (active) in [5]; 90.7% in [6]. For the same molecule, the growth in [7] is 109%; in [8], 99.8%; in test [9], 86.2%; in test [10], 90.4%.

`CC(=O)OC1CCC2(C)C(CCC3C2CC(=O)C2(C)C3CC(Sc3ccc(N(CCCl)CCCl)cc3)C2C(C)=O)C1` (stereo not given): the growth in test [1] is 100%; in test [2], 7.43% (active); in test [3] it was 139%; in [4] it was 85.6%; in test [5], 107%; in test [6], 85.9%. In addition, the growth in test [7] was 67.6%; in test [8] it was 13.7%; in test [9], 90.3%; in [10], 81%.

As for `CC(=O)O[C@H]1C(=O)[C@@]2(C)[C@H]([C@H](OC(=O)c3ccccc3)[C@]3(O)C[C@H](OC(=O)[C@H](OC(=O)OCC4COC(C)(C)O4)[C@@H](NC(=O)c4ccccc4)c4ccccc4)C(C)=C1C3(C)C)[C@]1(OC(C)=O)CO[C@@H]1C[C@@H]2O` (stereo not given in full), the growth in test [1] was 22.9%; in [2], 19.8%; in test [3], 45%; in [4], 39.9%; in test [5], 32.9%; in test [6], 61.1%. The growth was 17.5% in test [7], 24.9% in [8], 59.4% in test [9] and -14.7% (active) in [10].

Take `COC(=O)[C@@H](C)C[C@H](Cc1ccccc1)NC(=O)c1csc([C@@H](C[C@H](C(C)C)N(C)C(=O)[C@H](C)NC(=O)[C@H]2CCCCN2C)OC(C)=O)n1`: the growth was 4.34% (active) in [1]; 10% (active) in test [2]; 44.2% in test [3]; 19.5% in [4]; 8.78% (active) in test [5]; 46.9% in test [6]. For the same molecule, the growth in test [7] is 17%; in test [8], -2.07% (active); in test [9] it was 45.8%; in test [10], 5.98% (active).

With `CC(C)=CCc1c(O)c(C(=O)CC(C)C)c(O)c2c(-c3ccccc3)cc(=O)oc12`, the growth in test [1] is 61.9%; in [2], 28%; in [3] it was 56.9%; in test [4], 5.93% (active); in test [5], 74.1%; in test [6] it was 52.1%. Besides, the growth in [7] is 43.4%; in [8], 68.9%; in test [9], 58.1%; in [10], 61%.

As for `CC[S][Hg][Cl]`, the growth in test [1] was 103%; in [2], 75.4%; in [3] it was 118%; in [4] it was 114%; in [5], 124%; in [6] it was 103%. Besides, the growth was 112% in test [7], 105% in test [8], 97.3% in test [9] and 106% in [10].

Regarding `CCCCNC(c1ccc(Cl)cc1)C(O)c1ccc(Cl)cc1` (stereo not given), the growth in test [1] was 37.2%; in test [2], 0.937% (active); in test [3], 39.7%; in test [4] it was 5.73% (active); in [5], 58.4%; in test [6] it was 55.9%. Also, the growth is 41.3% in [7], 68.3% in test [8], 86% in [9] and 25.7% in [10].

Regarding `COC(=O)[C@@H](C)C[C@H](Cc1ccccc1)NC(=O)c1csc([C@@H](C[C@H](C(C)C)N(C)C(=O)[C@@H](NC(=O)[C@H]2CCCCN2C)c2ccc(F)cc2)OC(C)=O)n1`, the growth is 6.65% (active) in [1]; 2.45% (active) in test [2]; 65.8% in test [3]; -9.8% (active) in test [4]; 74.7% in test [5]; 13.2% in test [6]. The growth in test [7] was 3.25% (active); in test [8], -17.9% (active); in test [9] it was 53.2%; in [10] it was -6.9% (active).

In the case of `O=C(O)C1C(C(=O)O)C2(Cl)C(Cl)=C(Cl)C1(Cl)C2(Cl)Cl.[Hg]` (stereo not given), the growth in [1] is 96.7%; in [2], 15.1%; in test [3], 69.5%; in [4], 86.4%; in test [5], 123%; in [6], 97.5%. Besides, the growth is 95.2% in test [7], 102% in [8], 74.7% in test [9] and 80.2% in [10].
